aSyn yeast inh: inhibitors of alpha-synuclein toxicity in yeast | AID 652106 | Yeast expressing alpha-synuclein, growth rescue, BacTiter-Glo, 24 h | Potency, µM (series often up to 46.1 µM), for inactives: at the highest dose growth rescue (activation), usual class: activators | 370,000 tested, 0.14% active; also: % of control where 0% means no effect; nearly all actives have a fitted effect of over 65% in size
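Galactose-induced alpha-syn yeast (OD600=0.02, raffinose-pregrown) + pinned cpd, 24 hr, 30 deg C; growth by BacTiter-Glo luminescence. Growth restoration scores as activation.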
Abeta yeast res: restores growth of yeast expressing A-beta42 peptide; yeast expressing A-beta42, growth rescue, OD600, 48 h; response scale: 0% DMSO, 100% iron-clioquinol control; Potency, µM (highest dose often 46.1 µM), actives largely listed as activators; AID 1347071; 410,000 tested, 0.063% active; also: nearly all actives have a fitted effect of over 55% in size
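Yeast A-beta toxicity model in growth medium with pinned compounds, 48 h at 30 C; growth read as absorbance at 600 nm. Normalized to FeCl3/clioquinol equimolar mix (positive) and DMSO (negative).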
TDP43 rescue: inhibitors of TDP-43 toxicity in yeast | AID 652104 | Potency, µM (series often up to 46.1 µM), for the others: at the highest dose growth rescue (activation), most hits filed as activators | TDP-43 expressing yeast growth rescue, BacTiter-Glo, 24 h | 410,000 tested, 1.8% active; also: % of control where 0% means no effect; nearly all actives have a fitted effect of over 50% in size
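Yeast expressing TDP-43 (pregrown in raffinose, seeded at OD600=0.02 in galactose medium) exposed to compounds 24 hr at 30 deg C. Growth read by BacTiter-Glo luminescence; rescue of toxicity appears as increased signal.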
ClpP mod: qHTS Assay for Activators of ClpP; 340,000 tested, 1.9% active; ATP-dependent Clp protease proteolytic subunit (Bacillus subtilis (strain 168)), P80244; purified B. subtilis ClpP, FRET peptide cleavage, 20 min; Potency, µM (series often up to 57.5 µM), for inactives: at the highest dose activity change, negative = active; active = well fitted falling curve with a large enough effect; inconclusive = small, poorly fitted or top-dose-only effect; inactive = no such curve, though single readings can be large or run the other way; also: the source files actives as falling curves though it sought activators and does not explain the sign; nearly all actives have a fitted effect of over 65% in size
Target sequence (P80244 whole entry, looked up): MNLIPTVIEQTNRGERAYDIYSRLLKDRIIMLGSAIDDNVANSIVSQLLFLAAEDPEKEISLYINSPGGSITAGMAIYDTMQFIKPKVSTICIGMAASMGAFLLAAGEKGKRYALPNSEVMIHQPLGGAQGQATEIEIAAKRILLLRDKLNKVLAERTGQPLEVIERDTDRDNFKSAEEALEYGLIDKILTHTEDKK
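Purified B. subtilis ClpP, 10 microg/mL final in Tris/HCl pH8 with KCl, BSA, glycerol and Tween-20, cleaved an Abz/nitrotyrosine-quenched decapeptide. Fluorescence (ex 320, em 430) was read at 0 and 20 min at room temperature. Delta was normalized to 5.8 microM ADEP and DMSO/no-enzyme controls.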
FUS suppressor: suppressors of FUS proteinopathy in yeast; S. cerevisiae FUS-expressing, growth rescue, OD600, 24 h; Potency, µM (titrated, usually from 76.6 µM), usual class: activators; 390,000 tested, 0.24% active;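 also: plate controls were DMSO vehicle for no effect and reference control for full effect; nearly all actives have a fitted effect of over 55% in size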
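Quantitative HTS measuring growth restoration of FUS-toxic yeast. Galactose-induced cells (OD 0.005) were exposed 24hr at 30C to compounds at several concentrations, then absorbance at 600 nm was recorded.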
Mm-Cpn inhibitor: M. maripaludis TRiC chaperonin inhibition; purified Mm-Cpn ATPase, ADP Transcreener TR-FRET; Potency, µM (doses to about 76.9 µM), for inactives: top-dose activity, negative = inhibition, hits mostly inhibitors; 330,000 tested, 0.031% active; AID 504842; also: % is scaled to controls: 0 for no effect and ±100 for the full control effect; nearly all actives have a fitted effect of over 80% in size
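ATPase turnover read by TR-FRET ADP competition (Eu cryptate antibody/ADP-d2, 665/590 nm): 10uM ATP final, 25nM Mm-CPN final, 30 min 37degC after 10-min compound preincubation, pH 7.4 Tris/KCl/MgCl2/DTT buffer.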
* = called active by the depositor; i = inactive; u = inconclusive; x = not tested or not shown; [ ] = dose if it differs, or a comment. Compounds with a hit are over-represented: about 3.6% of the library has one in this group of screens. Unless noted, calls follow the shape of the dose curve; as a rule, active = well fitted curve in the direction sought with a large enough effect; inconclusive = small, poorly fitted or top-dose-only effect, or another doubt; inactive = no such curve, though single readings can be large; an effect the other way counts as inactive or inconclusive. Potency is read from the fitted curve at half-maximal effect.

SMILES | aSyn yeast inh | Abeta yeast res | TDP43 rescue | ClpP mod | FUS suppressor | Mm-Cpn inhibitor
OC(CNCCC1C=Nc2ccccc21)Cn1c2ccc(Cl)cc2c2cc(Cl)ccc21 (stereo not given) | -54.7% | i | -88.4% | 28.2µM* | i | -7.0%
CCOc1ccccc1NC(=O)c1c(NC(=O)COc2ccccc2)sc2c1CCCCC2 | x | i | -9.9% | 3.0% | i | x
O=C(N/N=C/c1cc(Cl)ccc1O)c1ccccc1Br | 14.1µM* | u | 12.6µM* | -5.2% | i | 0.0%
CC1CCN(C(=O)CSc2nc3c(c(=O)n2C)SCC3)CC1 | -8.4% | i | -6.8% | 28.2µM* | x | 0.0%
CN(CC(=O)Nc1cccc(Cl)c1)S(=O)(=O)/C=C/c1ccccc1 | u | i | 17.8µM* | -2.1% | i | x
COc1ccc(-c2coc3c2c(C)cc2oc(=O)c(CC(=O)O)c(C)c23)cc1 | x | i | 2.0% | -10.5% | i | x
O=C(Nc1ncc2c(n1)-c1ccccc1OC2)c1cccc([N+](=O)[O-])c1 | -1.0% | i | u | -14.8% | i | 1.1%
CN(c1cccc(NC(=O)CN2C(=O)c3ccccc3S2(=O)=O)c1)S(C)(=O)=O | -1.7% | i[9.22 µM] | 9.2% | 28.2µM* | i | 0.6%
O=C1COc2ccccc2N1Cc1c(F)cccc1Cl | 3.7% | i | 11.2µM* | 1.9% | i | 1.8%
O=C1C(SCCO)=C(SCCO)C(=O)c2ccccc21 | -80.3% | i | 22.4µM* | 1.5% | i | -15.8%
O=C(Cn1c(=O)c2cccn2c2cccnc21)NCCCN1CCN(c2ccccc2)CC1 | x | x | x | x | i | x
O=c1onc(-c2ccc(Cl)cc2)n1Cc1ccc(F)cc1 | 3.0% | i | 17.8µM* | 0.7% | x | -0.2%
COc1cc(C#Cc2c(-c3cncn3C)n(C)c3ccc(-c4ccc(OC)c(OC)c4)cc23)cc(OC)c1 | -29.0% | i | u | 3.9% | u | u
Cc1cccc(C)c1Cn1c(C)c(C(=O)NCc2ccc([N+](=O)[O-])cc2)sc1=O | 9.1% | i | 11.2µM* | -1.8% | u | x
Clc1ccc(N2CCN(Cc3nnc(-c4ccc5c(c4)OCO5)o3)CC2)cc1 | x | i | 9.9% | -11.3% | i | x
O=C(Nc1ccccc1)C1=C[C@H](c2csc3ccccc23)C[C@H](OCc2ccc(CO)cc2)O1 | 14.3% | i | 15.6% | -2.6% | 11.2µM* | x
C(=C\c1nc(-c2ccncc2)no1)/c1ccccc1 | 6.7% | i | 11.2µM* | x | i | 1.2%
O=C(Nc1ccc2oc(-c3cccc4ccccc34)nc2c1)c1ncn[nH]1 | 0.8% | i | 3.0% | 31.6µM* | u | 0.1%
COCCCNC(=O)c1oc2c(c1C)-c1nn(Cc3cccc(Cl)c3)cc1CC2 | x | i | 8.6% | -24.6% | i | x
Cc1ccc(S(=O)(=O)N2CCN(c3ccc(C(=O)N4CCOCC4)cc3[N+](=O)[O-])CC2)cc1 | 2.5% | i | -0.9% | 28.2µM* | x | -11.7%
C=CCn1c(NC(=O)c2ccccc2)nc2ccccc21 | 1.9% | i | 17.8µM* | -2.8% | i | -6.5%
COc1cc2c(cc1OC)C(COc1ccc3c(C)cc(=O)oc3c1)N(C(=O)c1cccc(OC)c1OC)CC2 (stereo not given) | x | i | 10.1% | 56.1% | i | x
COc1ccc(/C=C2\C(=O)ON=C2c2ccccc2)cc1 | 13.7% | i | u | x | i | -0.5%
Cc1cc(SCC(=O)NC(=O)c2cccn2C)nc2ccccc12 | 0.6% | u | 20µM* | -0.3% | i | 0.8%
COc1nnc(-c2ccc(N3CCCCC3)c(NC(C)=O)c2)c2ccccc12 | 6.0% | i | 22.4µM* | 0.0% | i | -0.7%
SMILES | aSyn yeast inh | Abeta yeast res | TDP43 rescue | ClpP mod | FUS suppressor | Mm-Cpn inhibitor
C=CCn1c(COc2ccccc2)nc2ccccc21 | 13.6% | 20µM* | -10.8%[1.82 µM] | x | i | -0.5%
COc1cc(/C=C/c2nc(C#N)c(NC(C)c3ccccc3)o2)cc(OC)c1OC (stereo not given) | x | i | 0.0% | 4.7% | i | x
O=C(CSc1nc2c(c(=O)[nH]1)CCCC2)N1CCOCC1 | x | x | x | x | i | x
CCOc1cccc(C2Nc3ccccc3-c3cc(C)nn32)c1O (stereo not given) | x | i | 0.0% | 3.2% | i | x
CCOc1ccc(CNC(=O)CCS(=O)(=O)c2cc3c4c(c2)CCN4C(=O)CC3)cc1OC | x | i | -1.7% | -0.6% | i | x
COC(=O)[C@]12C[C@H](CC(=O)NCc3ccc(OC)c(OC)c3)C(=O)N(Cc3ccc(Cl)cc3Cl)C1=C[C@H](C(C)C)O[C@@H]2C1CC1 | x | x | x | x | 28.2µM* | x
N=C1SCC(=O)N1c1ncc(Cc2cccc(Cl)c2)s1 | 22.0% | i | 8.91µM* | x | i | 0.4%
O=c1c2c3c(sc2ncn1-n1cccc1)CCCCC3 | 6.6% | i | 12.6µM* | 1.8% | i | 0.4%
COc1ccc(-c2cn3nc(N4CCCC(C(=O)NCc5ccccc5Cl)C4)sc3n2)cc1 (stereo not given) | x | i | 6.8% | 1.7% | u | x
CCOc1ccccc1NC(=O)CSc1ncc(S(=O)(=O)c2ccc(C)c(C)c2)c(N)n1 | x | i | 16.9% | -1.9% | 31.6µM* | x
Cn1c(SCc2ccc(Cl)cc2)nnc1-c1ccc(NC(=O)CCc2ccccc2)cc1 | -9.4% | x | x | 1.3% | x | x
CC(C)NC(=O)c1ccc2c(=O)n(CC3CCCO3)c(=S)[nH]c2c1 (stereo not given) | -1.4% | i | 13.9%[9.22 µM] | 4.1% | i | -0.5%
COc1ccc(N(CC(=O)Nc2cc(C)on2)S(=O)(=O)c2cc(C)ccc2C)cc1 | 15.4% | i | u | -7.4% | 31.6µM* | 1.2%
O=C(NCCC1=CCCCC1)C1CCN(C(=O)N2CCOc3ccc(Cl)cc32)CC1 | x | u | 28.2µM* | 2.0% | i | x
Cc1ccc(-c2nc3ncccc3o2)cc1NC(=O)Cc1ccc(Cl)cc1 | -2.9% | i | 0.9% | -5.5% | i | -0.8%
CCCOc1cccc(C(=O)Nc2cc(-c3ccccc3)no2)c1 | x | i | 7.8% | -5.1% | i | x
Cn1c2ccccc2c2c(C(=O)N3CCN(c4ccc(F)cc4)CC3)cn(C3CCCCC3)c(=O)c21 | x | i | 19.6% | u | i | x
N/C(=N\OC(=O)c1ccc2ccccc2c1)c1cccc([N+](=O)[O-])c1 | -34.3% | i | 22.4µM* | 2.5% | i | 0.7%
O=C(NC1CCCCC1)c1ccc(-c2ccccc2F)o1 | 0.8% | i | 12.6µM* | -26.0% | x | -1.5%
